Experimental data from PubChem BioAssay (Tox21).
A number with no mark means an inactive call. Results filed as inconclusive are left out. A call without a number means that no potency is given here. Active and inactive are the calls of the source. Unless noted, calls follow the shape of the dose curve; as a rule, active = well fitted curve in the direction sought with a large enough effect in the repeat runs; inconclusive = weak or mixed curves; inactive = no such curve, though single readings can be large; an effect the other way counts as inactive or inconclusive.

How the values were obtained:
[1] = qHTS assay for small molecules that induce genotoxicity in human embryonic kidney cells expressing luciferase-tagged ATAD5 (AID 651632); also: nearly all actives have a fitted effect of over 15% in size
In short: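 Concentration-response screen for ATAD5 upregulation in HEK293T luciferase reporter cells; 16 hr treatment at 37C, then luminescence after 30 min with Amplite at room temperature.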

[2] = qHTS assay for small molecule agonists of the p53 signaling pathway - cell viability (AID 651633; calls by dose curve; also: nearly all actives have a fitted effect of over 30% in size; also: potency is read from the fitted curve at half-maximal effect)
In short: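 p53RE-bla cells were treated with compound for 16 hours at 37 C. Cytotoxicity was then measured as CellTiter-Glo luminescence after 30 min at room temperature.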

[3] = qHTS assay for small molecules that induce genotoxicity in human embryonic kidney cells expressing luciferase-tagged ATAD5 - cell viability (AID 651634; calls by dose curve; also: nearly all actives have a fitted effect of over 25% in size; also: potency is read from the fitted curve at half-maximal effect)
In short: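 15.5 hr compound or vehicle exposure of HEK293T cells expressing luciferase-tagged ATAD5 at 37C; live-cell protease activity is read by fluorescence after 30 min of CellTiter-Fluor.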

[4] = qHTS assay for small molecule disruptors of the mitochondrial membrane potential - cell viability (AID 720634; calls by dose curve;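 also: human HepG2 liver cancer cells; series mostly up to about 83 µM; nearly all actives have a fitted effect of over 20% in size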)
In short: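 In this qHTS format, HepG2 cells plated overnight were pinned with compound, incubated 1 hr, and assayed for ATP luminescence with CellTiter-Glo after m-MPI dye addition.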

[5] = qHTS assay to test for compound auto fluorescence at 590 nm (red) in HepG2 cells (AID 720674)
In short: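 HepG2 cells, 2,000 per well in MEM with 10% FBS, attached overnight at 37 C, then got 23 nL compound or DMSO. After 1 hr at 37 C, 5% CO2, red fluorescence was read at 540/590 nm against Rose Bengal sodium as reference.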

[6] = qHTS assay to test for compound auto fluorescence at 535 nm (green) in HepG2 cells (AID 720675)
[7] = qHTS assay to test for compound auto fluorescence at 460 nm (blue) in HEK293 cells (AID 720678)
In short: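 HEK293 cells (2,000/well, medium with 10% dialyzed FBS) attached 4-5 hr, then exposed to compound overnight at 37C, 5% CO2. Blue fluorescence read at 405/460 nm, with triamterene as reference fluorophore.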

[8] = qHTS assay to test for compound auto fluorescence at 590 nm (red) in HEK293 cells (AID 720679)
In short: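 HEK293 cells (2,000/well, 10% dialyzed FBS) attached 4-5 hr, then dosed with compound or DMSO and incubated overnight at 37C, 5% CO2. Red fluorescence read at 540/590 nm, Rose Bengal sodium as reference fluorophore.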

[9] = qHTS assay for small molecule disruptors of the mitochondrial membrane potential (AID 720635); also: potency is read from the fitted curve at half-maximal effect
In short: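 HepG2 cells exposed to compound 1 hr at 37C, then Mito-MPS dye 30 min. Ratio read of aggregate (540/590 nm) versus monomer (490/535 nm) fluorescence.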

Row | Compound | Potency [1] | Potency [2] | Potency [3] | outcome [4] | outcome [5] | outcome [6] | Potency [7] | outcome [8] | Potency [9] | fluorescence, relative to Rose Bengal [5] | fluorescence, % of fluorescein control [6] | fluorescence, % of triamterene [7] | fluorescence, % of fluorescent control [8]
1 | COc1cc(S(=O)(=O)Nc2ccccc2)c(OC)cc1N | inactive | inactive | inactive | inactive | inactive | inactive | inactive | inactive |  |  |  |  | 
2 | CC(CCc1ccc(O)cc1)NCCc1ccc(O)c(O)c1 (configuration not stated) | inactive | inactive | inactive | inactive | inactive | inactive | inactive | inactive |  |  |  |  | 
3 | O=C(CCS)OCC(COC(=O)CCS)(COC(=O)CCS)COC(=O)CCS | inactive | inactive | inactive | inactive | inactive | inactive | inactive |  |  |  |  |  | 
4 | C=Cc1ccc(OC(C)=O)cc1 | inactive | inactive | inactive | inactive | inactive | inactive | inactive | inactive |  |  |  |  | 
5 | O=C(Nc1ccc(C(=O)O)c(O)c1)c1ccccc1 | inactive | inactive | inactive | inactive | inactive |  | inactive |  | inactive |  |  |  | 
6 | CCCCCCCCCCCCCCCC(=O)OCC | inactive | inactive | inactive | inactive | inactive | inactive | inactive | inactive |  |  |  |  | 
7 | CCCCCCCC/C=C\CCCCCCCC(=O)OCCO | inactive | inactive | inactive | inactive | inactive | inactive | inactive | inactive | inactive |  |  |  | 
8 | CCCCCCCCCCCCCOC(=O)CCSCCC(=O)OCCCCCCCCCCCCC | inactive | inactive | inactive | inactive |  |  |  |  |  | 0.06% [at 18.6 µM] | -0.0137% [at 18.6 µM] | 0.0236% [at 18.6 µM] | 0.358% [at 18.6 µM]
9 | Cc1cc([N+](=O)[O-])ccc1N | inactive | inactive | 47.9 µM (active) | inactive | inactive | inactive | inactive | inactive |  |  |  |  | 
10 | c1ccc(CCCc2ccncc2)cc1 | inactive | inactive | inactive | inactive | inactive | inactive | inactive | inactive | 10.9 µM (active) |  |  |  | 
11 | Cc1ccc2c(c1[N+](=O)[O-])C(=O)c1ccccc1C2=O | inactive | inactive | inactive | inactive | inactive | inactive | inactive | inactive | 1.2 µM (active) |  |  |  | 
12 | COC(C)(C)OC | inactive | inactive | inactive | inactive | inactive | inactive | inactive | inactive |  |  |  |  | 
13 | CC(=O)C(=O)CC(C)C | inactive | inactive | inactive | inactive | inactive | inactive | inactive | inactive | inactive |  |  |  | 
14 | CCCCCc1ccco1 | inactive | 39.8 µM (active) | inactive | inactive | inactive |  | inactive | inactive | 44.7 µM (active) |  |  |  | 
15 | C/C(C=O)=C\c1ccccc1 | inactive | inactive | inactive | inactive | inactive | inactive | inactive | inactive | inactive |  |  |  | 
16 | CCCc1nc2c(C)cc(-c3nc4ccccc4n3C)cc2n1Cc1ccc(-c2ccccc2C(=O)O)cc1 | inactive | inactive | inactive | inactive | inactive | inactive | inactive | inactive |  |  |  |  | 
17 | CC(=O)OCCC(C)CC(C)(C)C (configuration not stated) | inactive | inactive | inactive | inactive | inactive |  | inactive | inactive | inactive |  |  |  | 
18 | Cc1ccc(S(=O)(=O)NC(=O)NC2CCCCC2)cc1 | inactive | inactive | inactive | inactive | inactive | inactive | inactive | inactive | inactive |  |  |  | 
19 | CO[C@@H]1[C@@H](OC)[C@H](C)[C@@](O)(CC(=O)O)O[C@H]1[C@H](C)[C@H]1O[C@@]2(CC[C@@](C)([C@H]3CC[C@@](C)([C@@H]4O[C@@H]([C@H]5O[C@](C)(O)[C@H](C)C[C@@H]5C)C[C@@H]4OC4C[C@H](OC)[C@@H](OC)[C@H](C)O4)O3)O2)C[C@H](O)[C@H]1C (some centres not stated) | inactive | inactive | 1.19 µM (active) | inactive | inactive | inactive | inactive | inactive |  |  |  |  | 
20 | COc1cc(C(C)=O)ccc1OCCCN1CCC(c2noc3cc(F)ccc23)CC1 | inactive | inactive | inactive | inactive | inactive | inactive | inactive | inactive |  |  |  |  | 
21 | Cc1ccc2c(c1)CCCN2 | inactive |  | inactive | inactive | inactive | inactive | inactive | inactive | inactive |  |  |  | 
22 | CCN(Cc1cccc(S(=O)(=O)O)c1)c1ccc(C(=C2C=CC(=[N+](CC)Cc3cccc(S(=O)(=O)O)c3)C=C2)c2ccc(O)cc2S(=O)(=O)[O-])cc1 | inactive |  | 33.1 µM (active) |  | inactive | inactive | inactive | inactive |  |  |  |  | 
23 | CNC1CCCN(c2c(F)cc3c(=O)c(C(=O)O)cn(C4CC4)c3c2OC)C1 (configuration not stated) | inactive |  | inactive | inactive | inactive |  | inactive | inactive | inactive |  |  |  | 
24 | CC(C)(C)CCCCCCOC(=O)c1ccccc1C(=O)OCCCCCCC(C)(C)C | inactive |  | inactive | inactive | inactive |  | inactive | inactive |  |  |  |  | 
25 | O=C(/C=C/c1ccc([N+](=O)[O-])cc1)c1ccccc1 |  | 68.7 µM (active) | inactive | inactive | inactive | inactive | inactive | inactive | 30.7 µM (active) |  |  |  | 
26 | Cc1ccc(Nc2c(F)cccc2Cl)c(CC(=O)O)c1 | inactive | inactive | inactive | inactive | inactive | inactive | inactive | inactive |  |  |  |  | 
